In this experiment the target is T1, Aspartate--tRNA(Asp/Asn) ligase (Mycobacterium tuberculosis (strain ATCC 25618 / H37Rv)) (UniProt P9WFW3).
T1 sequence (whole entry): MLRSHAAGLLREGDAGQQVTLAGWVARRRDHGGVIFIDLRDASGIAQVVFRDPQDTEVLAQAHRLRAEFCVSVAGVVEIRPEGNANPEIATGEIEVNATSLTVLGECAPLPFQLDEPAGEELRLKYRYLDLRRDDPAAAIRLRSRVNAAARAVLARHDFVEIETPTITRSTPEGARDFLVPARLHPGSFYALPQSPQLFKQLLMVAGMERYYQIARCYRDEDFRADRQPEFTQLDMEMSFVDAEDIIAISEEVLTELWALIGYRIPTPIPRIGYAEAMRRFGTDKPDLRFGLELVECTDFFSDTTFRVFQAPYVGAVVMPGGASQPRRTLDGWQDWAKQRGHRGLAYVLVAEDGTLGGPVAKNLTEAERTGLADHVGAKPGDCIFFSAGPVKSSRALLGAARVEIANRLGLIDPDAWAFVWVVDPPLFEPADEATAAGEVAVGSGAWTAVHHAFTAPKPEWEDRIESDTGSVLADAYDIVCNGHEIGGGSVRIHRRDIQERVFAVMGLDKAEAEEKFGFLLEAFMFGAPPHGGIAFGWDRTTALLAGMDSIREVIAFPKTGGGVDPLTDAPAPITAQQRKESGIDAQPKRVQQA
Kind of experiment: Assay for Asp RNA synthetase-1 from Mycobacterium tuberculosis. It is filed as functional. As to conditions: 30 µM. On the set-up: scale not given: in the data most compounds retested in dose-response had high values.
In the case of `O=c1oc(-c2cccs2)nn1CC(O)c1ccccc1` (stereo not given), the Percent Effect worked out at 1.71%. With `COC1CCCN(C(=O)Nc2nc(C)n(C)n2)C1` (stereo not given), the Percent Effect was -3.53%. Turning to `CC(C)N1CCC(NCc2cccnc2N(C)C)CC1`, the Percent Effect is -1.8%. For `CCCc1nc(N2Cc3cnn(Cc4ccc(F)cc4)c3C2)no1`, the Percent Effect was -0.77%.

For the compound `N#Cc1ccc(C2CC(=O)Nc3c2cnn3C2CCCC2)cc1` (stereo not given), the Percent Effect was -5.3%. Then `O=C(CC1=CCCCC1)NCCc1csc(N2CCCC2)n1`, with 2.52%. Regarding `CCS(=O)(=O)c1ccc(N2CCC(NC(C)=O)CC2)cc1`, the Percent Effect turned out to be 1.78%.

As for `Cc1cc(C)nc(N2Cc3cnn(Cc4ccc(F)cc4)c3C2)n1`, the Percent Effect was -2.29%.

Consider `CCc1nsc(NC2CCCn3nc(COC)nc32)n1` (stereo not given), for which the Percent Effect is -2.56%. `c1ccc(OCCN2CCCC(c3noc(C4CC4)n3)C2)cc1` (stereo not given): the Percent Effect was -0.885%.

Consider `Cc1cc(CN(C)C2CCCN(c3cccnn3)C2)on1` (stereo not given), for which the Percent Effect is 0.172%.

Consider `Cc1nc(C2CCCN2C(=O)CNS(C)(=O)=O)no1` (stereo not given), for which the Percent Effect turned out to be 0.586%. Regarding `CC(NC(=O)NCCCn1cccn1)c1cccnc1` (stereo not given), the Percent Effect was -3.83%. The value for `COc1ccc(F)c(CN2CCC3(CCC(=O)N(CC(N)=O)C3)CC2)c1` was -3.94%; that for `CCS(=O)(=O)c1ccc(N2CCC(NC(=O)c3cnn(C)c3)CC2)cc1` was -0.471%; that for `CC(C)c1nccn1CCCNC(=O)c1ccc(-c2cncnc2)nc1` was -1.78%. As for `Cc1nn(CCO)c(C)c1CNC1CCC(C)(C)c2ccccc21` (stereo not given), the Percent Effect was -0.793%. Take `Cc1ccccc1CS(=O)(=O)NCCCN1CCCCC1`: the Percent Effect was -2.17%. Then `c1cn(Cc2nnc(C3CCN(C4CCOCC4)CC3)n2C2CC2)cn1`, with -3.53%; and `COc1ncccc1NC(=O)N1CCC(CN2CCOCC2)CC1`, with -3.02%; and `CCn1nc(CC(C)C)cc1C(=O)N1CC[C@@H](O)C1`, with -5.25%. The value for `COc1ccc(-c2nc(CN3CCOCS3(=O)=O)c(C)o2)cc1` was -1.67%; that for `CCNC(=O)NC(=O)CSC(C)c1ccccc1F` (stereo not given) was 2.19%.

For `Cc1c[nH]c(CN(C)C(=O)c2cccc(CCC(C)(C)O)c2)n1`, the Percent Effect is -1%.

For `Cc1ccc2ncnc(N3CCOCC3c3c(C)nn(C)c3C)c2c1` (stereo not given), the Percent Effect was -0.356%. Then `CCCn1cc(C(=O)N(C)Cc2nc(-c3ccccn3)no2)c(C)n1`, with -0.218%; and `CCc1nc(NS(=O)(=O)c2ccc(F)cc2C)no1`, with -2.08%. The value for `NC(=O)C1CCN(Cc2cccc(NC(=O)c3ccsc3)c2)CC1` was -1.25%; that for `CCC(C(=O)NCc1ccncc1)N(c1cccc(C)c1)S(C)(=O)=O` (stereo not given) was -1.51%. The value for `COc1ccc(Cc2nnc(SC)o2)cc1OC` was -2.13%. Turning to `Cc1nonc1CN(C)CC1(O)CCCN(CCC2CCCCC2)C1=O` (stereo not given), the Percent Effect stood at 0.149%. Then `CCn1nc(C)c(CNC(=O)c2cn(CCC3CCCCN3)nn2)c1C` (stereo not given), with 0.0575%. As to `COc1ccc([C@@H]2CN(C(=O)CCC(F)(F)F)C[C@H]2NC(C)=O)cc1`, the Percent Effect was -2.84%. On to `Cc1cc(C)n(-c2cc(N3CCN(C(=O)C(C)(C)C)CC3)nc(C)n2)n1`, for which the Percent Effect turned out to be 0.747%. As for `Cc1cnn(CCNCc2csc(C)n2)c1`, the Percent Effect came out at 0.747%.

`Cc1ccc(CNCc2nnc3n2CCCC3C(F)(F)F)s1` (stereo not given): the Percent Effect was determined as 4.24%. The value for `CSC(C)(C)CNC(=O)NCCC1CCN(C)CC1` was -1.57%; that for `COc1cccc(Cc2nnc(SC3CCOC3=O)o2)c1` (stereo not given) was -2.01%; that for `O=C(Nc1cccc(OCc2cccc(F)c2)c1)C1COCCO1` (stereo not given) was 0.563%. Turning to `CSc1cccc(CNC(=O)C2CC(=O)N(CCN(C)C)C2)c1` (stereo not given), the Percent Effect was determined as 2.84%.
